Gal4-VP16 FLuc: counter-screen for ROR gamma inhibitors: Gal4-VP16 reporter | Potency, µM (highest dose often 53.6 µM), inactives show at the highest dose activity, negative = inhibition, actives largely listed as inhibitors | AID 2546 | Drosophila S2 Gal4-VP16 UAS-luciferase, luminescence, 20 h | actives 3.5% (n = 310,000);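 note: Gal4-VP16 expression switched on by copper sulfate through the metallothionein promoter; potency is the fitted concentration of half-maximal effect; nearly all actives have a fitted effect of over 50% in size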
TDP1 cell CPT: DT40-hTDP1 cell growth loss with CPT | actives 12% (n = 420,000) | Potency, µM (titrated, usually from 46.2 µM), without a hit: at the highest dose activity change, negative = growth inhibition, actives largely listed as inhibitors | chicken DT40 Tdp1-/-;hTDP1 cells + 20 nM CPT, ATP luminescence, 48 h; note: potency is the fitted concentration of half-maximal effect; nearly all actives have a fitted effect of over 55% in size
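Cell growth measured by CellTiter-Glo luminescence after a minimum 48 h, 37 C compound exposure with 20 nM CPT in Tdp1-knockout DT40 cells stably expressing hTDP1, seeded 400/well; qHTS titration format.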
IL1B secr inh: inflammasome signaling inhibition, IL-1 beta readout; actives 4.7% (n = 360,000); THP-1 LPS/ATP IL-1B secretion, AlphaLISA, 16 h; active compounds read low; activity change, % at 57.5 µM; AID 743279; in the data active = activity change below about -50%; inconclusive = mostly about -30% to -49%
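THP-1 cells pretreated 1 hr with compounds (up to 57.5 uM final), then stimulated with LPS (250 ng/mL final) plus ATP (1.25 mM final); secreted IL-1B measured by AlphaLISA after 16 hr, decreased signal indicating inhibition.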
RORgamma inh: inhibitors of mouse ROR gamma transcriptional activity | actives 5.4% (n = 310,000) | Potency, µM (series often up to 53.6 µM), for inactives: top-dose activity change, negative = inhibition, usual class: inhibitors | Drosophila S2 Gal4-RORgamma UAS-luciferase reporter, 20 h; note: potency is the fitted concentration of half-maximal effect; nearly all actives have a fitted effect of over 60% in size
Target sequence (P51450 whole entry, looked up, the tested form may be a part): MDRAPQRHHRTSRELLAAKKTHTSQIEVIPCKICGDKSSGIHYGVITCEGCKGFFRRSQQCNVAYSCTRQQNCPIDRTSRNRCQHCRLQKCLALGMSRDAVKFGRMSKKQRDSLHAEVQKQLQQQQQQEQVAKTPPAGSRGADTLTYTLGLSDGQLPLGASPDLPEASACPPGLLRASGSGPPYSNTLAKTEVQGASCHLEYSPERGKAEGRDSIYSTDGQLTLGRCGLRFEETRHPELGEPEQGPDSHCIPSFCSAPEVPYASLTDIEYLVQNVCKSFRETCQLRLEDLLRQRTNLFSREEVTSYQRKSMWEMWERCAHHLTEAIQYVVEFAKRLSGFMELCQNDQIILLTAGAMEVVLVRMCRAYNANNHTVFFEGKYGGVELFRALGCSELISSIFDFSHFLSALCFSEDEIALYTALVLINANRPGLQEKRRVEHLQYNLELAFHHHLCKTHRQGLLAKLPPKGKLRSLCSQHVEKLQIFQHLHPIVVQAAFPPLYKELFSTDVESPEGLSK
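Read-out: Photinus luciferase luminescence; inhibitors lower reporter signal. Insect Schneider cells with Gal4-ROR gamma fusion under metallothionein promoter, UAS reporter; 700 uM final copper sulfate induction, 20 hr, ambient temperature.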
ELG1 DNA repair: inhibitors of ELG1-dependent DNA repair in HEK293T cells; actives 2.3% (n = 330,000); Potency, µM (doses to about 46.1 µM), inactives show at the top dose activity change, negative = inhibition, hits mostly inhibitors; AID 504467; HEK293T ELG1-luciferase reporter, luminescence, 16 h; DNA damage induced by 5-fluorouridine; note: potency is the fitted concentration of half-maximal effect; nearly all actives have a fitted effect of over 55% in size
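Luminescence from the luciferase reporter, measured 30 min after ONE-Glo reagent at room temperature, was the read-out. Beforehand, 2,000 cells per well were exposed for 16 hr at 37 °C to 5-fluorouridine together with compound or vehicle.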
TDP1 cell noCPT: qHTS for Inhibitors of human tyrosyl-DNA phosphodiesterase 1 (TDP1): qHTS in cells in absence of CPT; Potency, µM (doses to about 46.2 µM), without a hit: at the top dose activity change, negative = growth inhibition, most hits filed as inhibitors; AID 686978, 2013; DT40 Tdp1-/- hTDP1 cells, no CPT, ATP luminescence, 48 h; actives 15% (n = 420,000); note: potency is the fitted concentration of half-maximal effect; nearly all actives have a fitted effect of over 55% in size
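Readout: luminescence from CellTiter-Glo after 30 min in the dark at RT. Cells: DT40 Tdp1-/- with stable hTDP1, 400/well. Exposure: compounds alone, ≥48 hr, 37 °C.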
Active calls of the source: *; i = inactive; u = inconclusive; x = no result shown; [ ] = remark or other dose. Shown are actives, neighbours in structure and some others; about 21% of the full set was active somewhere. Unless noted, calls come from the whole dose curve; as a rule, active = well fitted curve in the direction sought with a large enough effect; inconclusive = small, poorly fitted or top-dose-only effect, or another doubt; inactive = no such curve, though single readings can be large; an effect the other way counts as inactive or inconclusive. % is set by controls: 0 for no effect and ±100 for the full control effect.

SMILES	Gal4-VP16 FLuc	TDP1 cell CPT	IL1B secr inh	RORgamma inh	ELG1 DNA repair	TDP1 cell noCPT
COc1ccc(-c2nc(NC(C)=O)sc2-c2ccccc2)cc1	-2%	u	0	-2%	21µM*	u
O=C1CS/C(=N\NC(=O)c2ccccc2)N1	16µM*	11%	8	2.8µM*	1%	-6%
Cc1ccccc1OCC(=O)N/N=C/c1cccn1C	0%	-8%	-18	8.9µM*	-6%	-14%
CCN(CC)c1ccc(S(=O)(=O)N2CCOCC2)cc1NC(=O)COC(=O)/C=C/c1ccc(C)o1	x	13µM*	u	x	u	10µM*
Cc1cccc(Nc2ncc(NC(=O)c3cccc(F)c3)c(Nc3cccc(C)c3)n2)c1	x	7.3µM*	x	x	x	5.8µM*
COc1ccc(C(=O)/C=C2\C(=O)Nc3ccc(Br)cc32)cc1	x	2.9µM*	-99*	x	x	18µM*
CCCc1nc2ccc(C)cn2c1Cc1ccc(OC)cc1C	x	13µM*	5	x	x	23µM*
O=C1c2ccccc2C(=O)N1CC(O)Cn1nnc2ccccc21 (stereo not drawn)	-8%[0.365 µM]	1%	19	6%	-2%	-1%
O=C(/C=C/c1ccccc1O)c1ccccc1	x	21µM*	-54*	x	x	15µM*
COc1ccc([N+](=O)[O-])cc1NC(=O)C(C)N1CCCC1 (stereo not drawn)	9%	14%	6	-1%	-10%	-14%
COc1ccc(-c2noc(CN3CCCCC3c3nccn3C)n2)cc1 (stereo not drawn)	u	-12%	-21	3.5µM*	0%	-7%
CC(C)CCNc1nc(N)c([N+](=O)[O-])c(NCC2CCCO2)n1 (stereo not drawn)	3%	15µM*	28	u	u	u
O=C(Cn1c(=O)n2nc(-c3cccc(F)c3)nc2c2ccccc21)N1CCN(c2ccc(F)cc2)CC1	x	1%	x	x	x	-18%
COc1ccc(COC(=O)N/N=C2/C[C@@H](O)[C@@H](O)[C@@H]3[C@@H]4C(=O)N(Cc5ccc6c(c5)OCO6)C(=O)[C@H]4CC[C@H]23)cc1	-2%[10 µM]	x	x	2%[10 µM]	x	x
COc1ccc(-c2nc3ccc(N4CCN(C)CC4)cc3c(=O)[nH]2)cc1	-11%	10%	-17	-10%	9%	u
Cc1cc(Cl)ccc1NC(=S)NC(C)(C)C	16µM*	-25%	10	2µM*	u	-15%
COc1ccc(NC(=O)N2CCCC3(CCN(C(=O)c4cc(C(F)(F)F)cc(C(F)(F)F)c4)CC3)C2)cc1	3%	-3%	x	-4%	x	-11%
CCn1c(SC)nnc1C1CCCN(CC(=O)Nc2ccccc2N2CCOCC2)C1 (stereo not drawn)	-4%	1%	-6	29%	1%	-14%
C=CCOc1c(Cl)cc(CNc2ccc(C)c(Cl)c2)cc1OC	-3%	x	x	10%	17%	x
CCCCc1nnc(SCC(=O)NC2CCCCC2)n1C	-1%	-2%	-15	2%	13%	4%
O=C(Nc1cccc2ccccc12)/C(=C/c1cccc([N+](=O)[O-])c1)NC(=O)c1cccs1	-11%	4%	8	-25%	u	u
COc1cc(Cl)c(NC(=O)CN2C(=O)c3cccnc3Sc3ccccc32)c(OC)c1	x	1%	x	x	x	u
Cc1cc(C)n(CC(=O)NCc2cc(-c3nn(C)c(=O)c4ccccc34)ccc2C)n1	6%	u	-1	-4%	u	16µM*
Cc1ccc(OCCNC(=O)CNC(=O)Cc2cccc3ccccc23)cc1	x	-27%	x	x	x	-16%
COCCNS(=O)(=O)c1cc(-c2nn(C)c(=O)c3ccccc23)ccc1C	7%	4%	24	-20%	20%	u
SMILES	Gal4-VP16 FLuc	TDP1 cell CPT	IL1B secr inh	RORgamma inh	ELG1 DNA repair	TDP1 cell noCPT
N#Cc1ccc(C(=O)Nc2ccn(-c3ccccc3)n2)cc1	-1%	u	-19	40%	23µM*	u
O=S(=O)(Nc1cc(C(F)(F)F)ccc1N1CCOCC1)c1ccccc1	1%	-30%	5	5%	2%	-13%
COc1cc(CNc2ccc3[nH]c(=O)[nH]c3c2)cc(Br)c1OCC(=O)NC(C)(C)C	-1%	u	-68*	-28%	u	u
O=C(CSc1nc(C2CC2)nc2ccccc12)Nc1ccccc1N1CCOCC1	3%	u	-76*	u	u	u
C=CCn1c(SCC(=O)NC2CC2)nnc1C1CC1	x	16%	0	x	-2%	1%
CN(C(=O)COc1ccc(C(C)(C)C)cc1)C1CCS(=O)(=O)C1 (stereo not drawn)	-15%	-23%	35	u	1%	-19%
CCOCCCNC(=O)CN1C(=O)/C(=C\c2ccc(C)cc2)Sc2ccccc21	25%	21µM*	2	12%[10 µM]	u	u
O=[N+]([O-])c1ccc(Oc2cccnc2)c([N+](=O)[O-])c1	x	4.1µM*	-112*	x	x	5.8µM*
CSCCC(NS(=O)(=O)c1ccc(C)cc1)C(=O)N1CCN(C(C)=O)CC1 (stereo not drawn)	x	9%	-6	x	4%	0%
NS(=O)(=O)c1ccc(NC(=O)Nc2ccc3c(c2)OCO3)cc1	9%	4%	i	17%	u	3%
c1ccc(-c2cccc(N3CCCC4(CCNCC4)C3)c2)cc1	-1%	12µM*	x	u	x	21µM*
COc1ccc(-c2cc(C(=O)N3CCN(c4ccccc4O)CC3)c3ccccc3n2)cc1OC	3%	u	u	u	9.2µM*	18µM*
C[C@@H]1NC(=O)c2cc([N+](=O)[O-])cc(I)c2OCC[C@@H](C(N)=O)NC(=O)[C@H](CCC(=O)O)NC1=O	-11%	x	x	-32%	-6%	x
CCOc1ccc(Cn2nnc(C(=O)Nc3cccc(SC)c3)c2N)cc1	x	-29%	x	x	x	u
COC(=O)CSc1nc(C)c(C(=O)Nc2ccccc2C)c(-c2ccc(Cl)cc2)c1C#N	1%	u	-76*	1%	7%	u
COc1ccc(C)cc1-n1nnnc1SCc1cc(=O)n2cc(C)ccc2n1	-6%	8.2µM*	-28	-3%	18µM*	7.3µM*
O=S1(=O)N=C(N/N=C/C=C/c2ccccc2)c2ccccc21	0.63µM*	u	-4	0.4µM*	11%	5.8µM*

Screening data deposited in PubChem BioAssay by National Center for Advancing Translational Sciences (NCATS).
